High-throughput results deposited in PubChem by The Scripps Research Institute Molecular Screening Center.
In the library only some 3.5% were active in any assay of this set; here they are far more common.
FBW7 act = human FBW7 E3 ligase activation, primary screen; Q969H0; AlphaScreen FBW7–phospho-cyclin E peptide binding, activator screen; normalized activity (activation), % at 26.1 µM; actives 0.13% (n = 650,000); in the data active = normalized activity above about 1.9%;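 note: purified mutant Fbw7 with reduced substrate affinity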
GPR151 ag = human GPR151 activation; Q8TDV0; PathHunter beta-arrestin GPR151 cells, luminescence; activation, % at 11.2 µM; actives 1% (n = 650,000); AID 1508602; in the data active = activation above about 4.9%
Target sequence (Q8TDV0 whole entry, looked up): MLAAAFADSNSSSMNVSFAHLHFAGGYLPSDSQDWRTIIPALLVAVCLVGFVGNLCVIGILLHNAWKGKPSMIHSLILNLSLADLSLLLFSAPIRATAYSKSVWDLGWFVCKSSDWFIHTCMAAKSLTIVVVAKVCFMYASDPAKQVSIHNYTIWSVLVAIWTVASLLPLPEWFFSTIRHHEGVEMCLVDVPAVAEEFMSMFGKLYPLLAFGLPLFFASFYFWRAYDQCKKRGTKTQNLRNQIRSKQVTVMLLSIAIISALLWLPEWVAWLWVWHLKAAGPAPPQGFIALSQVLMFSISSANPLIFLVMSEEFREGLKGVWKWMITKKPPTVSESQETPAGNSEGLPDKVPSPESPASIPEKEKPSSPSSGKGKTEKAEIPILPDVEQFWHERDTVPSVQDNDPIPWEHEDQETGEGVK
TEAD-YAP block = TEAD-YAP interaction inhibition. actives 1.4% (n = 640,000). HEK-TIYL cells, TEAD-Gal4/YAP UAS-luciferase luminescence. inhibition, % at 9.12 µM; in the data active = inhibition above about 32%
MITF primary = inhibitors of human MITF; O75030; AlphaScreen MITF homodimerization, bead proximity signal; inhibition, % at 2.6 µM; actives 0.91% (n = 650,000); AID 1259374; in the data active = inhibition above about 50%
MITF inh conf = confirmation of human MITF inhibitors | shares compounds with MITF primary | AlphaScreen MITF homodimerization, biotin/His-MITF beads | inhibition, % at 2.6 µM | actives 16% (n = 4,700) | AID 1259372;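 active = inhibition above a cutoff derived from the DMSO control wells, cut at about 28% in these data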;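 note: inhibitors lower the bead chemiluminescence by keeping MITF from dimerizing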
AS interf DR = counter-screen: compounds optically interfering with AlphaScreen. AlphaScreen optical interference counterscreen, cell-free. shares compounds with MITF primary. IC50, µM. AID 1259373. actives 6% (n = 480); call rule not given here
AlphaScreen intf2 = counter-screen: compounds optically interfering with AlphaScreen; shares compounds with MITF primary; inhibition, % at 2.6 µM; actives 7.6% (n = 4,700); LysRS AlphaScreen counterscreen, signal interference, triplicate;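 active = inhibition above a cutoff derived from the DMSO control wells, cut at about 30% in these data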
Each line names hits and unclear results; the compound was inactive in the other large screens (follow-up assays come after a bar, where shown).

COc1cc(OC)c(OC)cc1CN1CCN(Cc2c[nH]c3ccccc23)CC1	MITF primary 55.3 | MITF inh conf inactive | AlphaScreen intf2 inactive
CCOc1ccccc1N1CCN(C(=O)C2CCNCC2)CC1	MITF primary 58 | MITF inh conf inactive | AlphaScreen intf2 inactive
CC1(C)CC(OC(=O)c2ccccc2)CC(C)(C)N1[O]	none
O=C(CSc1nc2ccccc2c(=O)n1NC(=O)c1ccccc1)c1ccc(Br)cc1	none
COc1ccc(C2CCN(Cc3cccnc3)CC2)cc1	MITF primary 64 | MITF inh conf inactive | AlphaScreen intf2 inactive
O=C(C1CCN(Cc2ccc(F)cc2)CC1)N1CCN(c2ccccc2)CC1	MITF primary 52 | MITF inh conf inactive | AlphaScreen intf2 inactive
CCc1ccc(CNc2ccc(N3CCOCC3)c(C(=O)O)c2)cc1	MITF primary 52 | MITF inh conf inactive | AlphaScreen intf2 inactive
COCCn1c(/C=C/c2ccccc2)nc2ccccc21	none
COC(=O)C(N)CSC1CCCCO1 (stereo unspecified)	MITF primary 55.6 | MITF inh conf inactive | AlphaScreen intf2 inactive
Cc1ccc(-c2csc(NC(=O)c3cc(Cl)cc(Cl)c3)n2)c(C)c1	MITF primary 75.5 | MITF inh conf inactive | AlphaScreen intf2 inactive
COC(=O)CCNC(=O)N1CCOc2ccccc21	none
COc1cc(/C=C2/N=C(c3cccc(Cl)c3Cl)OC2=O)cc(Br)c1OC(C)=O	MITF primary 80 | MITF inh conf inactive | AlphaScreen intf2 inactive
Cc1ccc(/C=C/C(=O)NCc2ccco2)o1	MITF primary 64 | MITF inh conf 66 | AlphaScreen intf2 39
OCCNc1cc(N2CCc3ccccc3C2)ncn1	none
CCOC(=O)c1ccc(-n2c(=S)sc3c2nc(SCC(=O)NCc2ccccc2)n2c4ccccc4nc32)cc1	MITF primary 59.9 | MITF inh conf inactive | AlphaScreen intf2 inactive
Cc1nc2c3ccccc3nc(SCC(=O)Nc3cccc(Cl)c3)n2n1	none
COc1ccc(-c2c(NC(=O)CN3CCCC(C)C3)oc3ccccc3c2=O)cc1OC (stereo unspecified)	MITF primary 91 | MITF inh conf inactive | AlphaScreen intf2 inactive
c1ccc2cc(-c3cnc4ccc(NCCCN5CCOCC5)nn34)ccc2c1	none
CS(=O)(=O)N(CC(=O)Nc1ccc(F)cc1)c1ccc(Oc2ccccc2)cc1	MITF primary 68.2 | MITF inh conf inactive | AlphaScreen intf2 inactive
N#C/C(=C\c1nn(-c2ccccc2)c(N)c1C#N)c1ccco1	MITF primary 59 | MITF inh conf 83 | AS interf DR inactive | AlphaScreen intf2 inactive
COc1cccc(N2CCN(c3cc(C)nc4ncnn34)CC2)c1	none
COc1ccccc1CN1CCN(Cc2cccc(OC)c2OC)CC1	MITF primary 86 | MITF inh conf inactive | AlphaScreen intf2 inactive
Cc1c(Cl)c([N+](=O)[O-])nn1CC(=O)Nc1cc(-c2ccc(Cl)cc2)nn1C	none
COc1cc(OC)cc(C(=O)N2CCN(Cc3ccc(C(F)(F)F)cc3)CC2)c1	MITF primary 52.1 | MITF inh conf inactive | AlphaScreen intf2 inactive
CC(=O)Nc1ccnn1C1CCN(Cc2cccc(Oc3ccccc3)c2)CC1	none
CCCOc1ccc(/C(O)=C2/C(=O)C(=O)N(CCN(C)C)C2c2ccc(C)cc2)c(C)c1 (stereo unspecified)	none
CCOc1ccccc1NC(=O)C1CC(=O)N(c2ccccc2OCC)C1 (stereo unspecified)	none
COc1ccc(CCN2CCc3nc4ccncc4cc3C2)cc1	MITF primary 51.1 | MITF inh conf inactive | AlphaScreen intf2 34.0
Cc1ccc2[nH]c(C)c(CCNC(=O)c3cccc([N+](=O)[O-])c3)c2c1	MITF primary 74.5 | MITF inh conf inactive | AlphaScreen intf2 inactive
O=C1Nc2cc3c(cc2C1(O)C(F)(F)F)OCCO3 (stereo unspecified)	none
CS(=O)(=O)N(CC(=O)Nc1c(F)cccc1F)c1ccc(Oc2ccccc2)cc1	MITF primary 59.6 | MITF inh conf inactive | AlphaScreen intf2 inactive
O=C1NC(=O)N(c2ccc(O)cc2)C(=O)/C1=C/c1ccc(O)c(Br)c1	none
COc1ccccc1CN1CCC(C(=O)N2CCN(Cc3ccccc3)CC2)CC1	MITF primary 52 | MITF inh conf inactive | AlphaScreen intf2 inactive
Cc1ccnc(N2C3CCC2CC(O)(c2ccccc2)C3)n1 (stereo unspecified)	MITF primary 53 | MITF inh conf inactive | AlphaScreen intf2 inactive
O=c1[nH]c2ccccc2n1CN1CCOCC1	MITF primary 90 | MITF inh conf inactive | AlphaScreen intf2 inactive
Clc1ccccc1CN1CCN(C2CCCCC2)CC1	MITF primary 65 | MITF inh conf inactive | AlphaScreen intf2 inactive
CC(C)(C)CC(C)(C)NC(=O)c1cccc([N+](=O)[O-])c1	MITF primary 70 | MITF inh conf inactive | AlphaScreen intf2 inactive
O=c1[nH]c(/C=C/c2ccc(N3CCOCC3)cc2)nc(O)c1[N+](=O)[O-]	none
O=C(NC1c2ccccc2Oc2ccccc21)c1ccncc1	none
O=C(O)c1nc2nnc([N+](=O)[O-])c(=O)n2[nH]1	none
CCC(C)NCCOCCOc1ccc(C)cc1OC (stereo unspecified)	MITF primary 53.9 | MITF inh conf inactive | AlphaScreen intf2 inactive
CC(=O)Nc1ccc(NC2=C(N3CCOCC3)C(=O)c3ccccc3C2=O)cc1	none
CCC(=O)N1c2c(C)cc(C)cc2-c2c(ssc2=S)C1(C)C	none
O=C(NCCC1=CCCCC1)c1ccc2c(=O)n(Cc3ccc4c(c3)OCO4)c(=S)[nH]c2c1	none
COc1cccc(CN2CCN(C(=O)c3ccncc3)CC2)c1	MITF primary 81 | MITF inh conf inactive | AlphaScreen intf2 inactive
COc1ccc(N2CCN(C(=O)c3ccc4nc(-c5cccs5)c(-c5cccs5)nc4c3)CC2)cc1	none
Cc1ccccc1NC(=O)N1CCN(CC(=O)c2ccco2)CC1	MITF primary 54.2 | MITF inh conf inactive | AlphaScreen intf2 inactive
CCc1ccc(N(CC(=O)NC(C)CC)S(C)(=O)=O)cc1 (stereo unspecified)	FBW7 act 1.9
C=CCNc1cc(C)nc2cc(-c3ccc(C)cc3)nn12	none
Clc1cc(Br)ccc1OCCCCn1ccnc1	MITF primary 74.2 | MITF inh conf inactive | AlphaScreen intf2 inactive
CC1(C)OCC(CNC(=O)c2cnc3sc4ccccc4n3c2=O)O1 (stereo unspecified)	none
CC1(C)C(=O)Nc2ccccc2N1C(=O)CN1C(=O)c2ccccc2C1=O	none
